# Compounds with a hit are over-represented: about 0.45% of the library has one in this group of screens.
# Yp Topo-I inh – Yersinia pestis topoisomerase I inhibitors, primary screen, biochemical, cleavage product accumulation, plate reader, single point | Y. pestis Topo-I cleavage product accumulation | AID 504884, 2011 | DNA topoisomerase I (Yersinia pestis CO92) | activity, % at 10 µM | hit rate 0.064% among 360,000; in the data active means activity above about 50%, passing the limit was not always enough
# Mtb BioA inh – M. tuberculosis BioA enzyme inhibitors, primary screen, biochemical, plate reader, single point, HTS; hit rate 0.096% among 360,000; inhibition, % at 9.99 µM; 7,8-diaminopelargonic acid synthase BioA (Mycobacterium tuberculosis); purified M. tuberculosis BioA enzyme; AID 602481, 2012; in the data active means inhibition above about 40%
# TcdB GH inh – TcdB glycohydrolase inhibitors, primary screen, biochemical, single point, plate reader | Toxin B (Clostridioides difficile), P18177 | TcdB glycohydrolase enzymatic assay | inhibition, % at 9.99 µM | hit rate 0.24% among 350,000 | AID 652162, 2013; in the data active means inhibition above about 10%
# FadD28 FP inh – inhibitors of FadD28 bisubstrate probe binding, primary screen, biochemical, fluorescence polarization, single point; inhibition, % at 12.5 µM; hit rate 0.22% among 360,000; AID 588549, 2011; in the data active means inhibition above about 8.5%, passing the limit was not always enough
# Active calls of the source: *; ? = inconclusive; nt = no result shown.
SMILES,Yp Topo-I inh,Mtb BioA inh,TcdB GH inh,FadD28 FP inh
O=C1NC(=S)SC1=Cc1ccc(Cl)cc1,1,2,3,-1
O=C(c1cc(-c2ccccc2Cl)nc2ccc(Br)cc12)N1CCN(c2ccccn2)CC1,55*,-1,0,-1
Oc1ccc2ccccc2c1-c1sc(Nc2ccccc2)n[n+]1-c1ccc(F)cc1,99*,0,2,1
S=C(NCCN1CCOCC1)Nc1ccc(Nc2ccccc2)cc1,3,2,31*,1
Cc1ccc([N+](=O)[O-])cc1-c1ccc(/C=C(\C#N)c2[nH]nc(N)c2C#N)o1,8,-2,2,9.4*
COc1ccccc1C(=O)OCC#CCSc1nnc(-c2cccc3ccccc23)o1,52*,-2,2,-1
N/C(=N\N=C/c1ccc(-c2ccc(O)c(C(=O)O)c2)o1)N[N+](=O)[O-],-10,2,nt,12*
O=C1NC(=S)SC1=Cc1cc(Br)ccc1O,-2,nt,1,12*
CC(Oc1cc2oc(=O)c3c(c2cc1Cl)CCC3)C(=O)NCc1ccccn1 (configuration not stated),10,63*,-1,-1
COc1ccccc1CN1[C@H](CO)[C@@H]2c3ccccc3N(C(=O)c3ccncc3)C[C@@H]21,nt,0,nt,nt
Cc1ccccc1S(=O)(=O)N1C[C@H](O)COC[C@@H]2O[C@@H](CC(=O)NCCc3ccccc3)CC[C@H]21,nt,1,0,nt
COc1ccc2cc3c(nc2c1)OCC3,1,-2,11*,0
Oc1ccc(-c2cn3ccccc3n2)cc1,-15,nt,41*,1
O=C(COc1ccc2ccc(=O)oc2c1)NCCN1CCOCC1,-2,2,13*,-2
O=C(NCCO)c1ccc2nc(-c3ccco3)c(-c3ccco3)nc2c1,-14,1,nt,13*
Cc1c(Cl)cccc1NS(=O)(=O)c1ccc2c(c1)C1C=CCC1C(c1ccc(C(=O)O)cc1)N2 (configuration not stated),-1,nt,nt,28*
N#Cc1ccccc1NC(=O)c1cc(=O)c2ccccc2o1,-6,nt,0,12*
CC(=O)N1CCN(c2ccc(S(=O)(=O)N3CCCCC3)cc2[N+](=O)[O-])CC1,8,3,1,-1
CN(C)C(=S)Nc1cccc(-c2n[nH]c(=S)o2)c1,2,nt,0,0
CC=Cc1ccc2n(c1=O)C[C@H]1[C@H](CO)[C@@H](C(=O)N(C)C)[C@@H]2N1CC1CCCC1 (mixture of isomers),nt,nt,-8,nt
CCCNC(=O)N1CCC2(CC1)CN(C(=O)CCC)[C@H](CO)c1[nH]c3cc(OC)ccc3c12,nt,nt,-2,nt
COc1cc(/C=C2/C(=O)NN(c3ccc(Cl)cc3)C2=O)ccc1OC(=O)c1ccco1,-5,nt,-1,9.3*
CC(=O)Nc1ccc(N2CCCC(C)C2)c([N+](=O)[O-])c1 (configuration not stated),-10,nt,2,2
C[C@@H]1CN([C@H](C)CO)C(=O)Cc2cc(NC(=O)Nc3ccc(F)cc3)ccc2O[C@@H]1CN(C)C(=O)Nc1ccc(F)cc1,nt,-1,-1,nt
CCCNC(=O)N1CC[C@@H]2[C@@H](CO)N(C)c3ccc(-c4ccccc4)cc3[C@@H]21,nt,nt,11*,nt
SMILES,Yp Topo-I inh,Mtb BioA inh,TcdB GH inh,FadD28 FP inh
COc1ccc(CNS(=O)(=O)CCNCc2ccccc2OC)cc1,12,-1,2,1
O=C(Cc1ccccn1)c1ccncc1,4,-1,10*,-3
CC(C)CNC(=O)C(=O)NCC1CCCN1S(=O)(=O)c1cccs1 (configuration not stated),-4,-1,13*,-3
CN1c2ccc(-c3ccccc3)cc2[C@@H]2[C@@H](CCN2C(=O)c2ccc3c(c2)OCO3)[C@H]1CO,nt,nt,-1,nt
COc1ccc(-c2nc3ccc([N+](=O)[O-])cc3[nH]2)cc1,-18,nt,14*,-9
COc1ccc(S(=O)(=O)Nc2ccc3c(c2)CC(=O)N([C@H](C)CO)C[C@@H](C)[C@H](CN(C)C(=O)Nc2cccc4ccccc24)O3)cc1,nt,-2,0,nt
O=C1NC(=S)SC1=Cc1ccccc1Br,10,4,2,-11
C[C@H](CO)N1C[C@H](C)[C@@H](CN(C)C(=O)CN(C)C)Oc2ncc(-c3ccc(C#N)cc3)cc2C1=O,nt,1,1,nt
CCN(CC)CCNc1ccc(CO)c2oc3cc(Cl)ccc3c(=O)c12,-14,-4,0,0
CCOc1ccccc1N(C(C)=O)S(=O)(=O)c1ccc(Cl)cc1,3,nt,1,-5
Nc1nnc(SCCCOc2ccc(F)cc2)s1,8,-2,2,13*
COc1cccc(CNC(=O)[C@H]2N[C@H]3c4ccc(/C=C/c5ccccc5)c(=O)n4C[C@H]3[C@@H]2CO)c1,nt,-1,-1,nt
O=C(CSc1nc2ccccc2[nH]1)NC1CCCc2ccccc21 (configuration not stated),4,nt,13*,?
COc1ccccc1CN1[C@@H](CO)[C@@H]2c3ccccc3N(C(=O)C3CCCC3)C[C@@H]21,nt,6,0,nt
CC(C)NC(=O)N1C[C@@H]2[C@H](c3ccccc31)[C@@H](CO)N2C(=O)c1ccccc1,nt,-3,1,nt
COc1cc(/C=C2\SC(=S)N(CCCCC(=O)O)C2=O)ccc1OS(=O)(=O)c1ccc(C)cc1,23,4,0,24*
CC(Oc1cc2oc(=O)c3c(c2cc1Cl)CCCC3)C(=O)NCc1ccccn1 (configuration not stated),27,10,0,-4
CSc1ccccc1OCc1cc(C(=O)NCCCc2ccccc2)no1,58*,-1,2,-2
Cc1c(C(=O)O)cccc1-n1c(C)cc(/C=N/Nc2ccc([N+](=O)[O-])cn2)c1C,-5,nt,0,34*
C/C(=N\OCC(=O)Nc1nc2ccccc2s1)c1ccccc1,-3,nt,10*,-2
Cc1noc(C)c1NC(=O)N(C)C[C@@H]1Oc2ccc(NC(=O)CCCN(C)C)cc2C(=O)N([C@H](C)CO)C[C@H]1C,nt,nt,1,nt
Cc1ccc(S(=O)(=O)Nc2ccc3c(c2)C(=O)N([C@@H](C)CO)C[C@H](C)[C@@H](CN(C)C(=O)CCC(F)(F)F)OCCCC[C@H](C)O3)cc1,nt,2,1,nt
Cc1ccccc1S(=O)(=O)N1C[C@@H](O)COC[C@@H]2O[C@H](CC(=O)N3CCN(C)CC3)CC[C@H]21,nt,-3,0,nt
COc1ccc(-c2ccc3c(c2)C2CC3CCN2C(=O)C2CCCCC2)cc1 (configuration not stated),26,-1,1,2
CCc1c(O)nc(SCC(=O)Nc2ccc(OC)cc2)n(C2CCCCC2)c1=O,-2,0,nt,1

# Source: PubChem BioAssay
